{"source": "PubChem BioAssay", "note": "Activity calls are given as the source filed them.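 How the source made its calls: active means compounds that lower viability of the colon cancer cells in the luminescence readout, with no numeric limit stated; inactive means the rest.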", "data": [{"assay": "CellTiter-Glo luminescent readout of SW480 viability loss, NPC library primary (AID 1117343)", "conditions": "CellTiter-Glo luminescence; at 20 µM (top of the series)", "values": [{"smiles": "CCOC(=O)C1=C(C)NC(C)=C(C(=O)OC)C1c1cccc(Cl)c1Cl", "note": "(stereo not drawn)", "viability decrease (inhibition)": "139% (active)"}, {"smiles": "O=C(NCCN1CCOCC1)c1ccc(Cl)cc1", "viability decrease (inhibition)": "35.1% (inactive)"}, {"smiles": "CCOc1cc(CC(=O)N[C@@H](CC(C)C)c2ccccc2N2CCCCC2)ccc1C(=O)O", "viability decrease (inhibition)": "68.3% (active)"}, {"smiles": "COCCCC/C(=N\\OCCN)c1ccc(C(F)(F)F)cc1", "viability decrease (inhibition)": "15.4% (inactive)"}, {"smiles": "COc1ccccc1N1CCN(CC(O)COc2cccc3ccccc23)CC1", "note": "(stereo not drawn)", "viability decrease (inhibition)": "92.1% (active)"}, {"smiles": "CC(C)NCC(O)COc1ccc(CCOCC2CC2)cc1", "note": "(stereo not drawn)", "viability decrease (inhibition)": "10.9% (inactive)"}, {"smiles": "COc1cc2nc(N3CCN(C(=O)C4CCCO4)CC3)nc(N)c2cc1OC", "note": "(stereo not drawn)", "viability decrease (inhibition)": "-2.8% (inactive)"}, {"smiles": "c1cnc(N2CCN(Cc3ccc4c(c3)OCO4)CC2)nc1", "viability decrease (inhibition)": "-7.2% (inactive)"}, {"smiles": "CCOC(=O)c1ncn2c1CN(C)C(=O)c1cc(F)ccc1-2", "viability decrease (inhibition)": "17.1% (inactive)"}, {"smiles": "CC(C)NCC(O)COc1ccc(COCCOC(C)C)cc1", "note": "(stereo not drawn)", "viability decrease (inhibition)": "0% (inactive)"}, {"smiles": "CN1CCC(=C2c3ccccc3C=Cc3ccccc32)CC1", "viability decrease (inhibition)": "100% (active)"}, {"smiles": "Cc1ncc([N+](=O)[O-])n1CC(O)CCl", "note": "(stereo not drawn)", "viability decrease (inhibition)": "-45.6% (inactive)"}, {"smiles": "CCc1oc2ccccc2c1C(=O)c1cc(Br)c(O)c(Br)c1", "viability decrease (inhibition)": "154% (active)"}, {"smiles": "O=C(CCNNC(=O)c1ccncc1)NCc1ccccc1", "viability decrease (inhibition)": "81.2% (active)"}, {"smiles": "Oc1ccc(C2CNCCc3c2cc(O)c(O)c3Cl)cc1", "note": "(stereo not drawn)", "viability decrease (inhibition)": "50.9% (active)"}, {"smiles": "O=C1CC2(CCCC2)CC(=O)N1CCCCN1CCN(c2ncccn2)CC1", "viability decrease (inhibition)": "20.4% (inactive)"}, {"smiles": "Cc1cccc(C)c1OCC(C)N", "note": "(stereo not drawn)", "viability decrease (inhibition)": "-7.7% (inactive)"}, {"smiles": "CN1CCC(=C2c3ccccc3CC(=O)c3sccc32)CC1", "viability decrease (inhibition)": "38.1% (inactive)"}]}]}
